± gives the standard deviation of the averaged measurements.
How the values were obtained:
Details in all cases: concentration: 10 µM; 24 h
HCC1569 [1] = test: cell number relative to DMSO (% of DMSO); higher = more cells (less growth inhibition / toxicity)
How it was run: (§1)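 Treatment: HCC1569 and TDF cells, 800 per well in 384-well plates with RPMI and 10% FBS, were given compounds at 10 µM for 24 h at 37 °C, in triplicate. Readout: after 3.7% formaldehyde fixation, cells were stained with a rabbit anti-H1.0 antibody, an AlexaFluor 647 secondary and DAPI. Reported values are H1.0 nuclear intensity or cell number as percent of the plate control, taken as the median of replicates, with positional smoothing for HCC1569.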

TDF [2] = test: as above
How it was run: as §1

TDF [3] = test: H1.0 immunofluorescence intensity relative to DMSO (% of DMSO); higher = stronger H1.0 induction, active = 120 or more
How it was run: as §1

HCC1569 [4] = test: H1.0 immunofluorescence intensity relative to DMSO (% of DMSO); higher = stronger H1.0 induction, active = 140 or more
How it was run: as §1
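Throughout, for H1.0 immunofluorescence intensity relative to DMSO: TDF is a line of transformed human dermal fibroblasts of mesenchymal origin.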
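Throughout, for cell number relative to DMSO: TDF denotes transformed human dermal fibroblasts of mesenchymal origin.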

Structure (SMILES)	cell number (HCC1569 [1])	cell number (TDF [2])	H1.0 immunofluorescence intensity (TDF [3])	H1.0 immunofluorescence intensity (HCC1569 [4])
CN(C(Cc1ccc(OS(=O)(=O)c2cccc3cnccc23)cc1)C(=O)N1CCN(c2ccccc2)CC1)S(=O)(=O)c1cccc2cnccc12 (stereo not drawn)	75.2 ± 17	95.6 ± 12	113 (inactive)	127 (inactive)
CC(=O)O.O=C(NCC1CCCCN1)c1cc(OCC(F)(F)F)ccc1OCC(F)(F)F (stereo not drawn) [Flecainide acetate]	102 ± 3.6	101 ± 1.2	91.5 (inactive)	107 (inactive)
O=C(C=CC=Cc1ccc2c(c1)OCO2)N1CCCCC1 [Piperine]	100	97	96.8 (inactive)	104 (inactive)
CC=CC(=O)N(CC)c1ccccc1C [Crotamiton]	103	98.5	101 (inactive)	104 (inactive)
O=C1NC(=O)C(=Cc2ccc(-c3ccc(F)cc3O)o2)S1	97.3	104	95.1 (inactive)	97.7 (inactive)
COC1(NC(=O)CSCC#N)C(=O)N2C(C(=O)[O-])=C(CSc3nnnn3C)CSC21.[Na+] (stereo not drawn) [Cefmetazole sodium]	101	110	91.2 (inactive)	89.6 (inactive)
N#CC(=Cc1c[nH]c2ccccc12)C(=O)c1ccc(O)c(O)c1 [Tyrphostin AG 808]	93.1	100	86.2 (inactive)	122 (inactive)
CC(C)(C)c1nc2c3cc[nH]c(=O)c3c3cc(F)ccc3c2[nH]1 [JAK Inhibitor I]	99.8	99.5	90.3 (inactive)	126 (inactive)
Cl.Nc1cc(Nc2ccc(S(N)(=O)=O)cc2)ncn1	100	93.3	98.4 (inactive)	102 (inactive)
CCCCCN(CCCCC)C(=O)C(CCC(=O)O)NC(=O)c1ccc(Cl)c(Cl)c1 (stereo not drawn) [Lorglumide]	100	91.5	102 (inactive)	96.4 (inactive)
N[C@@H](Cc1c[nH]c2ccc(O)cc12)C(=O)O [5-Hydroxy-L-tryptophan]	98.1	94.8	93 (inactive)	116 (inactive)
CCCCCCCCCCCCCCCCCC(=O)NCC(COP(=O)([O-])OCC[N+](C)(C)C)OCC (racemic) [rac-2-Ethoxy-3-octadecanamido-1-propylphosphocholine]	39	54.4	183 (active)	153 (active)
CN1C(CC(=O)c2ccccc2)CCCC1CC(O)c1ccccc1 (stereo not drawn) [Lobeline]	103	102	94.9 (inactive)	99.8 (inactive)
Cl.O=C(O)C1=CCCNC1 [Guvacine hydrochloride]	97.8	99.1	103 (inactive)	91.1 (inactive)
CC(C)(C)c1onc(OCP(=O)(O)O)c1CC(N)C(=O)O (stereo not drawn)	104	113	91.2 (inactive)	95.1 (inactive)
CCCCC(=O)N(Cc1ccc(-c2ccccc2-c2nn[nH]n2)cc1)[C@H](C(=O)O)C(C)C	98.8	112	93.7 (inactive)	100 (inactive)
CCN(CC)CCCCN1c2ccccc2Oc2ccc(Cl)cc21.Cl [Akt Inhibitor X]	83	87.1	108 (inactive)	150 (active)
